The values that follow come from PubChem BioAssay (NCATS).

Results filed as inconclusive are left out. A number with no mark means an inactive call. Calls come from the whole dose curve; as a rule, active = well fitted inhibition curve with a large enough effect; inconclusive = small, poorly fitted or top-dose-only effect; inactive = flat fitted curve, though single readings scatter.
% is set by controls: 0 for no effect and ±100 for the full control effect.

Calcium and integrin-binding protein 1 (Homo sapiens), sequence (Q99828 whole entry, looked up): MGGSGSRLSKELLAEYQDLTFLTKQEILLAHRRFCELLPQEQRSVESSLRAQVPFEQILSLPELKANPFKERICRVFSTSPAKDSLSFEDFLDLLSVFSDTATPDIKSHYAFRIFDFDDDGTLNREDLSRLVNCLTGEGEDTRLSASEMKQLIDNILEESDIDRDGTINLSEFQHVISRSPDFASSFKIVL

This assay addresses Calcium and integrin-binding protein 1 (Homo sapiens) (UniProt Q99828). Description: Primary qHTS for Identification of Calcium Integrin Binding Protein 1 (CIB1) Competitor (AID 1508620).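 Note: GST tagged CIB1 binding a fluorescein labelled alphaIIb integrin peptide tracer; top concentration of the series differs between compounds.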 The conditions noted are these: CIB1-GST / FITC-alphaIIb peptide fluorescence polarization; series mostly up to 114 µM; activity change, negative = inhibition: at the top concentration. Summed up: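 CIB1-GST (1 uM final) and compound incubated 15 min at room temperature before adding FITC-alphaIIb peptide tracer (100 nM final). Competition for binding read by fluorescence polarization (ex 480, em 540) after another 15 min at room temperature.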
For orientation: qHTS replaces the single test concentration by a dilution series.
In the case of `CC(C)c1cc(C(=O)N2CC[C@H](NC(=O)C3CC3)C2)n[nH]1`, the “activity change, negative = inhibition” value is 0.214%. With `CC(NC(=O)C(O)C(C)C)C(=O)NC1C(=O)N(C)CCc2ccccc21` (configuration not stated) the figure was -0.298%; with `NC(=O)c1cnc(NCCc2ccc(O)c(Cl)c2)nc1NCc1ccccc1`, 0.0727%; with `NC(=O)C(CCC(F)(F)F)N(Cc1ccc(-c2ncon2)cc1F)S(=O)(=O)c1ccc(Cl)cc1` (configuration not stated), -6.29%. Regarding `C=CC(C)(O)CC[C@H]1C(=C)CCC2[C@](C)(C(=O)O)CCC[C@@]21C` (some centres not stated), the “activity change, negative = inhibition” value was 5.14% [at 57.7 µM]. With `C=C(C)C1CCC2(C(=O)O)CCC3(C(=O)O)C(CCC4C5(C)CCC(O)C(C)(C(=O)O)C5CCC43C)C12` (configuration not stated) the figure was -0.535% [at 57.7 µM]. With `C=CC1(C)C=C2C(=O)OC(=O)C3=C(CCCC3(C)C)C2(O)CC1` (configuration not stated) the figure was 3.72% [at 57.7 µM]; with `C[C@@H](Oc1cc(-n2cnc3ccc(OC4CCN(C)CC4)cc32)sc1C(N)=O)c1ccccc1C(F)(F)F`, -7.47%; with `CN(C)c1ccc2c(c1)OC(N)=C(C#N)C2c1cccc(C(F)(F)F)c1` (configuration not stated), 61.9%. With `Cc1cc(C)nc(NS(=O)(=O)c2ccc(NC(=S)NC(=O)COc3ccc(Br)cc3Cl)cc2)n1` the figure was -7.24%. Take `Cn1cncc1C(N)(c1ccc(Cl)cc1)c1ccc2c(c1)c(-c1cccc(Cl)c1)cc(=O)n2C` (configuration not stated): the “activity change, negative = inhibition” value is -2.86%.

For the molecule `C[C@@H]1O[C@@H](O[C@H]2[C@H](O)[C@@H](O[C@@H]3O[C@H](CO)[C@@H](O)[C@H](O[C@@H]4O[C@H](CO)[C@@H](O)[C@H](O)[C@H]4O)[C@H]3O)[C@H](O[C@H]3CC[C@@]4(C)C(=CC[C@@H]5C4CC[C@@]4(C)C5C[C@@H]5OC6(CC[C@@](C)(CO[C@@H]7O[C@H](CO)[C@@H](O)[C@H](O)[C@H]7O)O6)[C@@H](C)[C@@H]54)C3)O[C@@H]2CO)[C@H](O)[C@H](O)[C@H]1OC1OC(CO)C(O)C(O)C1O` (some centres not stated), the activity change, negative = inhibition is -2.87% [at 12.4 µM]. The result for `COc1ccc(/C=C/C(=O)O[C@@H]2[C@@H](O)[C@H](C)O[C@@H](O[C@H]3[C@@H]4C=CO[C@@H](O[C@H]5O[C@@H](CO)[C@H](O)[C@@H](O)[C@@H]5O)[C@@H]4[C@@]4(CO)O[C@@H]34)[C@@H]2OC(C)=O)cc1` reads 3.98% [at 30.2 µM]; that for `C/C=C/c1ccc2oc(-c3ccc(O)c(OC)c3)c(C)c2c1`, 2.26%; that for `COc1cc2ncnc(Nc3cccc(O)c3)c2cc1OC`, -0.483%.

For the molecule `Cc1ccc(C(=O)N(CCCN)C(c2nc3cc(Cl)ccc3c(=O)n2Cc2ccccc2)C(C)C)cc1` (configuration not stated), the “activity change, negative = inhibition” value was -5.05%. With `O=C(CSc1nc2c(c(=O)n1-c1ccccc1)SCC2)Nc1ccc(-c2ccccc2)cn1` the figure was -0.0397%. As to `COc1ccccc1NC(=O)OCC1CCN(C(=O)OC(C)(C)C)CC1`, the “activity change, negative = inhibition” value is 1.52%. The result for `CC(=O)OC[C@]12[C@H](OC(C)=O)C(=O)[C@@H]3[C@@H](OC(C)=O)[C@@]14O[C@@]3(C)COC(=O)c1cccnc1[C@@H](C)[C@H](C)C(=O)O[C@@H]([C@H](O)[C@@H]2OC(C)=O)[C@]4(C)O` reads -0.118% [at 30.2 µM]; that for `CC1(C)CCCC2(C)C(C(=O)O)=CCC12` (configuration not stated), -0.75%; that for `C=CC(=O)N1CCN(C(=O)CNc2cc(I)c(Cl)cc2O)CC1`, -12.1%. The result for `CCCCc1ccc(C(=O)Nc2cc(-c3ccc(Cl)cc3)nn2-c2ccc(Cl)cc2)cc1` reads 3.58%. The result for `COc1c2ccoc2cc2oc(CO[C@@H]3O[C@H](CO)[C@@H](O)[C@H](O)[C@H]3O)cc(=O)c12` reads 0.683% [at 57.7 µM]. For the molecule `COC(=O)c1ccccc1O[C@@H]1O[C@H](CO)[C@@H](O)[C@H](O)[C@H]1O[C@@H]1O[C@@H](C)[C@H](O)[C@@H](O)[C@H]1O`, the “activity change, negative = inhibition” value is 0.69% [at 57.7 µM]. The result for `COC(=O)CCSCc1ccc(-c2onc(C)c2NC(=O)OC(C)c2ccccc2Cl)cc1` (configuration not stated) reads 1.95%; that for `COc1ccc(C2(O)c3ccccc3NC(=O)C2O)cc1` (configuration not stated), -1.37%. The result for `COc1cc(O)c([C@@H](CC(=O)N2CC(C)CC(C)C2)c2ccc3c(c2)OCO3)c(OC)c1` (some centres not stated) reads 1.64%.
